The list is not random: actives were taken first. Their share in the collection is about 11%.
Coupling enz: counter-screen for Giardia aldolase inhibitors: coupling enzyme system; coupling enzyme system counterscreen, AmpLite Red fluorescence; activity change, negative = inhibition, % at 58.2 µM, hits read low; hit rate 0.67% among 290,000; in the data active means activity change below about -30%
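Fluorescence at 525 nm excitation and 598 nm emission measured inhibition of the coupled detection system without aldolase. Compounds (at 57.5 uM final) were preincubated 10 min at room temperature with coupling enzyme reagent before a 20 min substrate/AmpLite Red step.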
Tau fibril ThT: tau fibrillization inhibition (ThT binding); P10636; recombinant tau K18 P301L, heparin-induced fibrillization, ThT fluorescence; Potency, µM (top dose mostly 57.4 µM), for inactives: at the top dose activity, negative = inhibition, hits mostly inhibitors; hit rate 2.1% among 270,000; AID 1460; further: potency means the concentration at half of the fitted maximal effect; nearly all actives have a fitted effect of over 55% in size
Target sequence (P10636 561-689 P618L limits assumed): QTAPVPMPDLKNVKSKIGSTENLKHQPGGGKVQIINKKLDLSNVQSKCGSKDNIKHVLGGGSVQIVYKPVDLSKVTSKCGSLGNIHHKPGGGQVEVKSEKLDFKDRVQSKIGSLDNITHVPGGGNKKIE
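Aggregation was driven by heparin (20 uM final) acting on recombinant tau […] bearing P301L in 100 mM sodium acetate pH 7; fibrils were detected with Thioflavin T.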
G9a inh: blocks human histone lysine methyltransferase G9a. Potency, µM (series often up to 102 µM), inactives show at the top dose activity, negative = inhibition, most hits filed as inhibitors. hit rate 8.8% among 350,000. Q96KQ7. AID 504332. G9a H3K9 monomethylation, AlphaScreen, 2 h; further: potency means the concentration at half of the fitted maximal effect; nearly all actives have a fitted effect of over 75% in size
Target sequence (Q96KQ7 913-1193 limits assumed): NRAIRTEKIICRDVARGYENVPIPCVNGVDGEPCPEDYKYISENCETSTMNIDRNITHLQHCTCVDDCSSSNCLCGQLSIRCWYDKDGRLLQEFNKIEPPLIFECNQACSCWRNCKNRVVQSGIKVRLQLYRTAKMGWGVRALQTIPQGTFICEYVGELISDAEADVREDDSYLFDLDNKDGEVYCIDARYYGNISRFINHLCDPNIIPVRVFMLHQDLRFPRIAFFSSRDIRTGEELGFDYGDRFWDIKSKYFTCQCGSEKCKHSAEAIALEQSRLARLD
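Chemiluminescent proximity detection of H3K9 monomethylation, read after 10 min bead incubation in the dark. Reaction: 20 nM G9a, 500 nM biotin-H3K9 peptide, 20 uM SAM cofactor, 2 h, room temperature, following 15 min enzyme-compound preincubation.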
Sfp PPTase inh: inhibitors of Bacillus subtilis Sfp phosphopantetheinyl transferase; Biochemical Sfp PPTase activity, qHTS; Potency, µM, for the others: largest response in the series, negative = inhibition, actives largely listed as inhibitors; hit rate 3.5% among 310,000; AID 1490;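 further: the enzyme is Sfp with the accession as filed and its product quenches rhodamine fluorescence; potency means the concentration at half of the fitted maximal effect; 0% = enzyme reaction without inhibitor and -100% = no enzyme wells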
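Buffer: 50 mM Hepes-Na pH 7.6, 10 mM MgCl2, 0.01% Nonidet P-40, 0.01% BSA. Enzyme 15 nM, pre-exposed to compound 15 min; substrates then added and fluorescence change tracked over 30 min.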
Tau fibril FP: tau fibrillization inhibition (FP); K18 P301L tau heparin fibrillization, Alexa594 FP, 6 h; P10636; hit rate 0.39% among 280,000; Potency, µM (series often up to 57.7 µM), without a hit: at the highest dose activity, negative = inhibition, usual class: inhibitors; further: potency means the concentration at half of the fitted maximal effect; nearly all actives have a fitted effect of over 55% in size
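Human K18 P301L fragment (15 uM unlabeled plus 0.24 uM Alexa 594-labeled) in 100 mM sodium acetate pH 7 with compound, aggregation induced by 20 uM heparin for 6 hr at 37 C. ThT (30 uM) added for 1 hr, then Alexa 594 FP read.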
Tau fluor counter: counter-screen for tau fibril formation inhibitors; hit rate 0.93% among 280,000; Potency, µM (titrated, usually from 57.7 µM), inactives show at the top dose activity change, negative = decrease; tau K18 P301L (four-repeat tau fragment) Alexa594 fluorescence, heparin fibrillization; further: potency means the concentration at half of the fitted maximal effect; nearly all actives have a fitted effect of over 55% in size
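Human K18 P301L tau (15 uM unlabeled plus 0.24 uM Alexa 594-labeled, final) in 100 mM sodium acetate pH 7 was mixed with compound and 20 uM heparin and incubated 6 hr at 37 C.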
Active calls of the source: *; ? = inconclusive; / = no result given; [ ] = dose if it differs, or a comment. Unless noted, the call rests on the fitted dose curve; in most records, active means well fitted curve in the direction sought with a large enough effect; inconclusive means small, poorly fitted or top-dose-only effect, or another doubt; inactive means no such curve, though single readings can be large; an effect the other way counts as inactive or inconclusive. Unless noted, on the % scale 0 is the no-effect control and ±100 the full control effect.

SMILES | Coupling enz | Tau fibril ThT | G9a inh | Sfp PPTase inh | Tau fibril FP | Tau fluor counter
COc1cccc(CCc2nnc(CCC(=O)N3CCN(Cc4ccccn4)CC3)o2)c1 | 3.1 | -11.7% | 7.94µM* | 4.1% | -2.2% | 3.0%
O=C(NCc1ccc(Cl)cc1)N1CCN(S(=O)(=O)c2ccccc2)CC1 | 2.8 | / | 50.1µM* | 8.0% | / | /
CC1CC(CC(=O)NC(=S)Nc2ccccc2Cl)C(=O)O1 (stereo not drawn) | 2.8 | -4.8% | -49.6% | 15.1% | -5.4% | -6.4%
COc1ccc2[nH]cc(CCNc3ccnc(-c4ccoc4)n3)c2c1 | 0.1 | / | -38.7%[0.501 µM] | ? | / | /
CC(NCc1ccc(-c2ccccc2)cc1)C(O)c1ccccc1 (stereo not drawn) | 5.7 | -12.1% | -2.5%[59 µM] | ? | -3.7% | -12.6%
CCOC(=O)c1c(NC(=O)/C=C/C(=O)O)sc(C)c1-c1ccc(F)cc1 | 31.9 | ? | -36.3% | 50.1µM* | -5.7% | -11.5%
C=CCn1c(CCC(=O)O)ccc1-c1ccccc1 | 3.6 | -14.4% | -15.6%[12.7 µM] | 15.9% | -0.7% | 0.5%
CCOc1cccc(C(=O)Nc2cc(C)c(O)c(-c3nc4ncccc4o3)c2)c1 | / | ? | 2.4%[59 µM] | / | -11.6% | ?
CCOc1ccc(NC(=O)Cn2sc3nc(C)cc(C)c3c2=O)cc1 | -0.7 | 12.6µM* | 0.282µM* | 2.82µM* | 20µM* | -25.0%
Nc1ccc2nc(COc3ccccc3)[nH]c2c1 | 0.3 | / | ? | -1.2% | / | /
Cc1cccc(Cn2cnc3c(cnn3-c3ccc(Cl)cc3)c2=O)c1 | / | -5.7% | 3.8%[59 µM] | / | -11.9% | -1.3%
CCN1CCN(Cc2ccc(NC(=O)c3ccc(C)c(NC(=O)c4cccc(-c5cn[nH]c(=O)c5)c4)c3)cc2C(F)(F)F)CC1 | 0.6 | / | / | 6.2% | / | /
CC(=O)c1ccc(NC(=O)COc2ccccc2-c2nc(-c3ccc(C)cc3)no2)cc1 | / | ? | ? | / | 16.2% | ?
O=C(NC1CCN(Cc2ccc(Cl)c(Cl)c2)CC1)c1ccccc1 | -1.2 | / | ? | 18.0% | / | /
CN(C)/C=N/c1sc2c(c1C#N)CCC2 | -1.3 | ? | -0.6% | -2.2% | 1.9% | -8.2%
COc1ccc(-c2csc(Nc3ccc(S(N)(=O)=O)cc3)n2)cc1 | 2.8 | ? | -8.5%[2.33 µM] | ? | ? | 12.6µM*[quencher]
O=C(CSc1nnc(CNC(=O)c2ccco2)o1)c1ccccc1 | 2.7 | -5.3% | -48.7% | 70.8µM* | -8.4% | -10.4%
COC(=O)CCC/C=C1/SCC(NC(=O)c2ccccc2)C1=O (stereo not drawn) | 0.6 | ? | 44.7µM* | ? | -12.6% | -28.4%
Cn1c(=O)c(-c2ccc(Cl)cc2)nc2cnc(N3CCOCC3)nc21 | -3.7 | / | 7.2%[0.501 µM] | 7.8% | / | /
COc1ccc(NC(=S)NNC(=O)c2cccnc2)cc1OC | -0.6 | -10.3% | 44.7µM* | -8.6% | -0.1% | -2.3%
O=C(O)CCc1ccc(-c2ccc(Br)cc2)n1-c1cccc(O)c1 | 11.4 | / | 44.7µM* | -6.6% | / | /
CCN(CC)Cc1cc(NC2=NS(=O)(=O)c3ccccc32)ccc1OC(=O)c1ccccc1 | -1.4 | -2.5% | 79.4µM* | 6.8% | 3.9% | -6.1%
COc1ccc(-c2noc(COc3ccc4c(c3)OCO4)n2)cc1OC | -1.7 | ? | -8.9%[59 µM] | 8.0% | 0.9% | 5.5%
N#C/C(=C\c1ccncc1)c1nc2ccccc2o1 | -1.3 | -17.1% | ? | ? | -4.1% | -11.9%
COc1cc(NC(=O)c2ccco2)c(OC)cc1NC(=O)Nc1ccc(Cl)cc1 | -1.5 | ? | 0.0%[59 µM] | -2.2% | 12.1% | 8.91µM*[quencher]
COc1ccccc1COCC(O)CN1CCCCC1CO (stereo not drawn) | 2.6 | / | ? | ? | / | /
COc1ccc(S(=O)(=O)Oc2cc(C(=S)N3CCOCC3)ccc2OC)cc1 | 1.5 | / | 35.5µM* | -3.6% | / | /
O=[N+]([O-])c1ccc(NCc2ccc(Cl)cc2)nc1 | 2.3 | ? | -1.4% | 1.4% | -10.2% | ?
CC(OC(=O)c1ccc(-c2ccc([N+](=O)[O-])cc2)o1)C(=O)NC(N)=O (stereo not drawn) | 1.2 | ? | ? | -20.6% | 8.3% | -28.4%

Screening results: PubChem, National Center for Advancing Translational Sciences (NCATS)
